PI4K2A block – blocks human PI4K2A kinase activity. Q9BTU6. purified PI4K2A, ADP-Glo luminescence, 1 h; active compounds read low. activity change, negative = inhibition, % at 76.9 µM. 0.13% of 420,000 active. AID 1346378; in the data active = activity change below about -50%; inconclusive = mostly about -30% to -49%;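 note: -100% = wells without enzyme as full effect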
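ADP-Glo luminescence measured ADP generated by PI4K2A enzyme (4 ug/mL before mixing) with 1.2 mM PI substrate (pre-mix) and 300 microM ATP (pre-mix). Tris pH7.5 buffer with MgCl2, Triton X-100; 1 h reaction at ambient temperature.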
GoLoco inh red – inhibitors of human Gai1-RGS12 GoLoco interaction (red fluorophore) | Gai1:RGS12 GoLoco peptide FP, rhodamine, 10 min | 0.44% of 230,000 active | Potency, µM (top dose mostly 61.6 µM), without a hit: at the top dose activity, negative = inhibition, usual class: inhibitors | P63096 | AID 880; active = well fitted inhibition curve with a large enough effect, not every such curve was filed as active; inactive = no such curve, though single readings can be large or run the other way; note: potency is the fitted concentration of half-maximal effect; nearly all actives have a fitted effect of over 30% in size
Target sequence (P63096 whole entry, looked up): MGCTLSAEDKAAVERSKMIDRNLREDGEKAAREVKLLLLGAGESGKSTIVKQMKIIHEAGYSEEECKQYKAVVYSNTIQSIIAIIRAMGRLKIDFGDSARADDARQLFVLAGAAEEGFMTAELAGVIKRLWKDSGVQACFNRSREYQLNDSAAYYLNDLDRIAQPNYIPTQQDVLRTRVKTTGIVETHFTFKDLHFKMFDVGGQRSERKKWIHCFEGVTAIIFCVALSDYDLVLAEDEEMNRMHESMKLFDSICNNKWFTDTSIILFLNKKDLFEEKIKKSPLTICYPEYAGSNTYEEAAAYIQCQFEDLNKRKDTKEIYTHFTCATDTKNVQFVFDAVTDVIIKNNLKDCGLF
PI5P4Ka inh – PI5P4K alpha (human) kinase inhibition | P48426 | PI5P4Kalpha enzyme, ADP-Glo luminescence, 60 min; active compounds read low | max response, % | 1.2% of 330,000 active | AID 652105; active = max response of -50% or lower; inconclusive = between -30% and -50%; inactive = -30% or higher; note: value at the top dose of about 77 µM
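ADP-Glo luminescence end-point read after a 60 min room-temperature kinase reaction of PI5P4Kalpha plus substrate, initiated with ATP at 5 microM final. Buffer: 0.038 M HEPES pH 7.4, EGTA, 0.1% CHAPS, 5% DMSO.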
GCN5L2 inh – blocks human GCN5L2 histone acetyltransferase. AID 504327. GCN5L2 HAT assay, ThioGlo1 CoA-SH fluorescence. 0.21% of 390,000 active. Potency, µM (titrated, usually from 58.9 µM), for inactives: at the top dose activity change, negative = inhibition, actives largely listed as inhibitors; note: potency is the fitted concentration of half-maximal effect
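Enzyme at 20nM final was mixed with library compounds for 15 min at room temperature. Peptide H3(1-25) at 75uM, acetyl-CoA at 70uM and ThioGlo1 at 50uM were then added. Plates were read immediately and after 20 min (Ex340nm/Em540nm).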
Pin1 inhibitor – inhibitors of human Pin1 | Q13526 | Pin1 FP peptide displacement, HiFluor488, 10 min | Potency, µM (series often up to 115 µM), for inactives: at the highest dose activity, negative = inhibition, usual class: inhibitors | 0.009% of 390,000 active | AID 504891; active = well fitted inhibition curve with a large enough effect in the polarisation, with a control signal flat, not every such curve was filed as active; inconclusive = small, poorly fitted or top-dose-only effect, or effect the other way, or a change in a side signal; inactive = no such curve, though single readings can be large or run the other way; the % refers to the polarisation; note: potency is the fitted concentration of half-maximal effect
Target sequence (Q13526 whole entry, looked up): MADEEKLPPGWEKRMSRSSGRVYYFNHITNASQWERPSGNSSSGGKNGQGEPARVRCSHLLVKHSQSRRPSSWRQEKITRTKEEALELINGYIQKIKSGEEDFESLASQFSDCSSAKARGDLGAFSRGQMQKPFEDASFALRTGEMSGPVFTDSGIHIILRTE
Tb PGK inh – T. brucei PGK inhibition. P07378. PGK/GAPDH coupled, Kinase-Glo luminescence, 60 min. Potency, µM (doses to about 57.5 µM), for the others: at the highest dose activity change, negative = inhibition, usual class: inhibitors. 0.043% of 380,000 active. AID 602233; note: potency is the fitted concentration of half-maximal effect; nearly all actives have a fitted effect of over 60% in size
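Recombinant glycosomal PGK reaction used 1,3-bisphosphoglycerate generated in-well by GAPDH (100nM final) in 100mM TEA pH 7.6, 5mM MgCl2, 0.01% Tween-20. After 60 minutes at room temperature, ATP was read by Kinase-Glo Plus luminescence end-point.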
* hit, by the source's call; i = inactive; u = inconclusive; x = not tested or not shown; ! = a repeat was not active; [ ] = another dose, or the depositor's remark. A selection: hits, their analogues and other compounds. The true share with any hit is near 1.2%. Unless noted, calls come from the whole dose curve; as a rule, active = well fitted curve in the direction sought with a large enough effect; inconclusive = small, poorly fitted or top-dose-only effect, or another doubt; inactive = no such curve, though single readings can be large; an effect the other way counts as inactive or inconclusive. Unless noted, % is set by controls: 0 for no effect and ±100 for the full control effect.

SMILES	PI4K2A block	GoLoco inh red	PI5P4Ka inh	GCN5L2 inh	Pin1 inhibitor	Tb PGK inh
ClCc1cccc(Cl)c1	2.9	x	x	x	x	x
CN1CCc2cc3c(cc2[C@@H]1O)OCO3	x	-2.2%[21.6 µM]	x	7.94µM*	x	x
O=[N+]([O-])c1ccc(NCc2ccccc2)c2nonc12	-6.1	3.16µM*	-0.6	-9.3%	u	i
CN(C)[C@@H]1C(=O)C(C(N)=O)=C(O)[C@@]2(O)C(=O)C3=C(O)c4c(O)cccc4[C@@](C)(O)C3[C@H](O)C12 (stereo partly drawn)	-25.5	x	-87.7*!	-27.7%	u	-30.0%
O=C1NC(=O)C(=C/C=C/c2coc3ccc(Br)cc3c2=O)C(=O)N1	x	-176.0%	x	-9.0%	x	x
CC(=O)N1CC[N+](C)(C)CC1	x	-34.9%	x	20µM*	x	x
CCC1([N+](=O)[O-])COP(N)(=O)OC1 (stereo not drawn)	6.0	x	1.4	x	-11.9%	-4.6%
CN(C)[C@@H]1C(=O)C(C(N)=O)=C(O)[C@]2(O)C(=O)C3=C(O)c4c(O)cccc4[C@@](C)(O)[C@H]3[C@H](O)[C@@H]12	x	5.62µM*	x	u	x	x
O=C1NC(=O)C(=Cc2csc3ccccc23)C(=O)N1	u	4.2%	-73.2*	-7.8%	5.7%	-8.5%
C[C@H]1COc2cccc(N3CCN(C)CC3)c2S(=O)(=O)N1	1.1	x	0.6	x	x	x
CCCCn1c(NS(=O)(=O)c2ccccc2)c(C(=O)OCC)c2nc3ccccc3nc21	-1.0	2.4%	-4.2	25.1µM*	u	-5.9%
O=[N+]([O-])O[C@H]1CO[C@H]2[C@H]1OC[C@@H]2O[N+](=O)[O-]	x	-2.5%[21.6 µM]	x	4.3%[21.4 µM]	x	x
O=c1ccc2cc(O[C@H]3O[C@@H](CO)[C@@H](O)[C@@H](O)[C@@H]3O)c(O)cc2o1	x	5.5%[21.6 µM]	x	u	x	x
CCC(NC(=O)OC(C)(C)C)C(=O)Oc1cc(C)cc2oc(=O)c3c(c12)CCC3 (stereo not drawn)	-1.5	-20.4%	3.4	-7.0%	u	0.0%
CCOCCOC(C)=O	i	28.2µM*	x	x	x	x
CC1CCCC(C2(O)C(=O)Nc3ccccc32)C1=O (stereo not drawn)	-2.8	14.1µM*	-5.3	-11.7%	-8.2%	-9.6%
CCCCn1c(NC(=O)c2ccc(Br)o2)c(C(=O)OCC)c2nc3ccccc3nc21	-8.0	-20.4%	0.9	-11.7%	29.7%	-2.2%
CC(C)C(NC(=O)C(C(C)C)N(C)C)C(=O)N(C)C(C(=O)N1CCCC1C(=O)N1CCCC1C(=O)NCc1ccccc1)C(C)C (stereo not drawn)	-0.3	x	-7.0	x	0.3%	-6.5%
CC(=O)O[C@H]1C2[C@@H](OC(=O)Cc3ccccc3)[C@@H](C)C[C@]2(OC(C)=O)C(=O)/C(C)=C/[C@@H]2[C@H](CC[C@@]13CO3)C2(C)C (stereo partly drawn)	x	x	x	11.4%	x	x
Nc1nnnn1CCO	x	0.6%[14.2 µM]	x	x	x	x
O=C1NC(=O)C(=Cc2coc3ccccc3c2=O)C(=O)N1	-11.8	15.8%	-76.7*	-1.9%	u	x
CCOc1ccc(C(C)=O)cc1Cc1c(O)[nH]c(=S)[nH]c1=O	-6.6	x	u	14.1µM*	-9.5%	i
CCC(C)C1NC(=O)C(C(C)=O)=C1O (stereo not drawn)	-5.2	-0.7%	-9.2	-15.4%	7.0%	i
O=c1cc(C(F)(F)F)c2cc3c4c(c2o1)CCCN4CCC3	4.7	12.6µM*	4.5	-0.6%[0.501 µM]	x	-2.7%
O=C(Nc1nc2c(Cl)cccc2s1)c1ccc(S(=O)(=O)N2CCc3ccccc32)cc1	-2.7	x	x	-11.2%	38.1%	i
CCC(=NCc1cccnc1)c1c(O)n(-c2ccc(C)cc2)c(=O)[nH]c1=O	-4.2	-5.2%	-1.4	-3.5%	4.4%	-1.8%
CCOc1ccccc1N=C1SCCCN1C	-1.5	3.55µM*	x	-1.1%	-5.2%	-3.3%
COc1ccc(CN2Cc3cnnn3-c3ccccc3C2C#N)cc1 (stereo not drawn)	4.5	x	-10.4	x	-1.3%	-2.9%
